Test results as given in paper PMC8384837, “Expanding the binding specificity for RNA recognition by a PUF domain”.

molecular target: PUM1 PUF domain R5-RYS (Homo sapiens, UniProt Q14671 828-1176, C1007R;R1008Y;Q1011S); test: yeast three-hybrid, YBZ-1, SC-Leu-His + 0.5 mM 3-AT, 4 days; details: tags: N-Gal4 AD-HA kept; label: inside an RPR1-promoter hybrid RNA with tandem MS2 sites; ssRNA
Outline: (§1)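 Pumilio-1 PUF domain libraries, randomized at the three base-contacting residues of each repeat, were co-expressed with matching RNA elements from a centromeric plasmid in strain YBZ-1, which carries a LexA–MS2 coat fusion and a HIS3 reporter. Transformants grew for four days on SC-Leu (input) or on SC-Leu-His + 0.5 mM 3-AT (selection), and the repeat regions were PCR-amplified and Illumina-sequenced. The interaction score is the log change in variant frequency from input to selection. That logarithm is base 2, with a pseudocount of 1 where a variant was absent.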

Chain of PUM1 PUF domain R5-RYS (Q14671 828-1176 C1007R/R1008Y/Q1011S): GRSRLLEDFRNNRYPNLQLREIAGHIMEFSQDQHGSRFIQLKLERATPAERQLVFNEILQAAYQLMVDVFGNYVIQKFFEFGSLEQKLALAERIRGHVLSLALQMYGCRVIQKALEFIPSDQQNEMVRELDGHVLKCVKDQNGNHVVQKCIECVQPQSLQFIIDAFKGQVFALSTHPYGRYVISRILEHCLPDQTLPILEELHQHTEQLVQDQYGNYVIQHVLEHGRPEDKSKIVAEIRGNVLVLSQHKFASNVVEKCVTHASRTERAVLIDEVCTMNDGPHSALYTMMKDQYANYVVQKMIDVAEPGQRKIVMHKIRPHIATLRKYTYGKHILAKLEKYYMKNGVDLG

First: GGCUAGAACUAGUGGAUCCCCCGGCGCCCGGCGGCUCGAGCCCGGGUAAGUGUAAAUAGUCUGCAUGCCGCCGGGCGCCAUGCCUGCAGGUCGACUCUAGAAAACAUG
Second: GGCUAGAACUAGUGGAUCCCCCGGCGCCCGGCGGCUCGAGCCCGGGUAAGUGUUAAUAGUCUGCAUGCCGCCGGGCGCCAUGCCUGCAGGUCGACUCUAGAAAACAUG
The binding signal of the first is higher: 3.42 log2 enrichment (interaction score) for the first, 3.23 log2 enrichment (interaction score) for the second.

With “GGCUAGAACUAGUGGAUCCCCCGGCGCCCGGCGGCUCGAGCCCGGGUAAGUGUCAAUAGUCUGCAUGCCGCCGGGCGCCAUGCCUGCAGGUCGACUCUAGAAAACAUG” the binding signal was 5.4 log2 enrichment (interaction score).

molecular target: PUM1 PUF domain R4-SPA (Homo sapiens, UniProt Q14671 828-1176, N971S;H972P;Q975A); test: as above; details: tags: N-Gal4 AD-HA kept; label: inside an RPR1-promoter hybrid RNA with tandem MS2 sites; ssRNA
Sequence (Q14671 828-1176 N971S/H972P/Q975A): as the sequence (Q14671 828-1176 C1007R/R1008Y/Q1011S) above, with N144S, H145P, Q148A, R180C, Y181R, S184Q counted along it
Outline: as §1

First: GGCUAGAACUAGUGGAUCCCCCGGCGCCCGGCGGCUCGAGCCCGGGUAAGUGUAUAUAGUCUGCAUGCCGCCGGGCGCCAUGCCUGCAGGUCGACUCUAGAAAACAUG
Second: GGCUAGAACUAGUGGAUCCCCCGGCGCCCGGCGGCUCGAGCCCGGGUAAGUGUAAAUAGUCUGCAUGCCGCCGGGCGCCAUGCCUGCAGGUCGACUCUAGAAAACAUG
The binding signal of the first is higher: 3.25 log2 enrichment (interaction score) for the first, 3.03 log2 enrichment (interaction score) for the second.

“GGCUAGAACUAGUGGAUCCCCCGGCGCCCGGCGGCUCGAGCCCGGGUAAGUGUACAUAGUCUGCAUGCCGCCGGGCGCCAUGCCUGCAGGUCGACUCUAGAAAACAUG” was tested, and the binding signal was 1.59 log2 enrichment (interaction score).

molecular target: PUM1 PUF domain R5-RFL (Homo sapiens, UniProt Q14671 828-1176, C1007R;R1008F;Q1011L); test: as above; details: tags: N-Gal4 AD-HA kept; label: inside an RPR1-promoter hybrid RNA with tandem MS2 sites; ssRNA
Sequence (Q14671 828-1176 C1007R/R1008F/Q1011L): as the sequence (Q14671 828-1176 C1007R/R1008Y/Q1011S) above, with Y181F, S184L counted along it
Outline: as §1

Compared with “GGCUAGAACUAGUGGAUCCCCCGGCGCCCGGCGGCUCGAGCCCGGGUAAGUGUAAAUAGUCUGCAUGCCGCCGGGCGCCAUGCCUGCAGGUCGACUCUAGAAAACAUG”, “GGCUAGAACUAGUGGAUCCCCCGGCGCCCGGCGGCUCGAGCCCGGGUAAGUGUUAAUAGUCUGCAUGCCGCCGGGCGCCAUGCCUGCAGGUCGACUCUAGAAAACAUG” is higher in binding signal: 3.51 log2 enrichment (interaction score) for the first, 4.97 log2 enrichment (interaction score) for the second.

In the case of “GGCUAGAACUAGUGGAUCCCCCGGCGCCCGGCGGCUCGAGCCCGGGUAAGUGUCAAUAGUCUGCAUGCCGCCGGGCGCCAUGCCUGCAGGUCGACUCUAGAAAACAUG”, the binding signal is reported as 4.06 log2 enrichment (interaction score).
